Source: ChEMBL document CHEMBL1157539, “Thousands of chemical starting points for antimalarial lead identification” (Nature, 2010)

Experiments:
Format in all cases: functional
Plasmodium falciparum [1] = experiment: GSK_TCMDC: Inhibition of Plasmodium falciparum 3D7 in whole red blood cells, using parasite LDH activity as an index of growth. Test compounds present at 2uM
Plasmodium falciparum [2] = experiment: GSK_TCMDC: Inhibition of Plasmodium falciparum Dd2 in whole red blood cells, using parasite LDH activity as an index of growth. Test compounds present at 2uM
HepG2 = experiment: GSK_TCMDC: Percent inhibition of human HepG2 cell line. Test compounds present at 10uM.

Work on `Cc1ccccc1C1CCN(C2CCC(NC(=O)/C=C/c3ccc(C(F)(F)F)cc3F)CC2)CC1` (stereo not given) yielded an Inhibition (Plasmodium falciparum [1]) of 99%, an Inhibition (Plasmodium falciparum [2]) of 58% and an Inhibition (HepG2) of 72%.

`O=C(N/C=N/c1cc([N+](=O)[O-])c(-c2cccnc2)n1-c1ccc(O)cc1)c1ccccc1` was tested, and the Inhibition (Plasmodium falciparum [1]) was 100%, the Inhibition (Plasmodium falciparum [2]) was 62% and the Inhibition (HepG2) was 17%.

Molecule `Cc1cccc(-c2nc(Nc3ccncc3)c3ccc([N+](=O)[O-])cc3n2)n1` has an Inhibition (Plasmodium falciparum [1]) of 87%, an Inhibition (Plasmodium falciparum [2]) of 13% and an Inhibition (HepG2) of 0%.

Molecule `COc1cc2ncnc(Nc3ccc(OCc4ccccc4)c(C(F)(F)F)c3)c2cc1OC.Cl` has an Inhibition (Plasmodium falciparum [1]) of 100%, an Inhibition (Plasmodium falciparum [2]) of 78% and an Inhibition (HepG2) of 8%.

Molecule `O=C(C=Cc1ccc(Cl)c(Cl)c1)NCCCCCN1CCCC(CCCNS(=O)(=O)c2cccc(C(F)(F)F)c2)C1` (stereo not given) has an Inhibition (Plasmodium falciparum [1]) of 94%, an Inhibition (Plasmodium falciparum [2]) of 33% and an Inhibition (HepG2) of 81%.

Work on `O=C(c1ccc(-c2ccc(-c3nc4cc(C(F)(F)F)ccc4[nH]3)s2)cc1)N1CCN(CCc2ccccc2)CC1` yielded an Inhibition (Plasmodium falciparum [1]) of 98%, an Inhibition (Plasmodium falciparum [2]) of 60% and an Inhibition (HepG2) of 23%.

`CCN1CCCC(CNC(=O)/C(=C/C=C/c2cc3cc(Cl)c(Cl)cc3[nH]2)OC)C1` (stereo not given) gave an Inhibition (Plasmodium falciparum [1]) of 93%, an Inhibition (Plasmodium falciparum [2]) of 89% and an Inhibition (HepG2) of 33%.

`CC(=O)Nc1cccc(C(=O)Nc2cccc(-c3ccc(-c4nc5cccc(C)c5[nH]4)cc3)c2)c1` gave an Inhibition (Plasmodium falciparum [1]) of 95%, an Inhibition (Plasmodium falciparum [2]) of 12% and an Inhibition (HepG2) of 29%.

Molecule `Cc1ccc2nc(N/C(N)=N/C(=O)NC3CCCCC3)nc(C)c2c1` has an Inhibition (Plasmodium falciparum [1]) of 99%, an Inhibition (Plasmodium falciparum [2]) of 94% and an Inhibition (HepG2) of 8%.

Molecule `FC(F)(F)c1cccc(N=C(S)NN=Cc2ccccn2)c1` has an Inhibition (Plasmodium falciparum [1]) of 100%, an Inhibition (Plasmodium falciparum [2]) of 99% and an Inhibition (HepG2) of 29%.

`Cc1[nH]c(C)c(-c2ccc(-c3cc(C(F)(F)F)cc(C(F)(F)F)c3)nc2)c(=O)c1Br` showed an Inhibition (Plasmodium falciparum [1]) of 98%, an Inhibition (Plasmodium falciparum [2]) of 96% and an Inhibition (HepG2) of 18%.

Molecule `CCCCNC(=O)[C@H](CC1CCCCC1)NC(=O)c1ccc(O)c(-c2ccc(Cl)c(Cl)c2)c1` has an Inhibition (Plasmodium falciparum [1]) of 98%, an Inhibition (Plasmodium falciparum [2]) of 99% and an Inhibition (HepG2) of 0%.

In the case of `Nc1ncc(-c2ccccc2)cc1-c1cccc2ncccc12.O=C(O)C(F)(F)F`, the Inhibition (Plasmodium falciparum [1]) is reported as 97%, the Inhibition (Plasmodium falciparum [2]) is reported as 99% and the Inhibition (HepG2) is reported as 82%.

Work on `CC(=O)C=C1CC(=O)N(C[C@@H](O)[C@H]2O[C@@H]3OC(C)(C)O[C@@H]3[C@H]2O)c2ccccc2N1` yielded an Inhibition (Plasmodium falciparum [1]) of 90%, an Inhibition (Plasmodium falciparum [2]) of 2% and an Inhibition (HepG2) of 0%.

With `CC(C)n1ncc2c(C(=O)N3CCCc4ccccc43)cc(-c3ccccc3)nc21` the Inhibition (Plasmodium falciparum [1]) was 100%, the Inhibition (Plasmodium falciparum [2]) was 82% and the Inhibition (HepG2) was 5%.

For `COc1ccc(N2CCN(CCCOc3ccc(NC(=O)c4cc(Cl)cc(Cl)c4)cc3)CC2)c(OC)c1`, the Inhibition (Plasmodium falciparum [1]) was 100%, the Inhibition (Plasmodium falciparum [2]) was 41% and the Inhibition (HepG2) was 38%.

`COc1cc(C=NNc2cc(C)nc3c(OC)cccc23)cc(OC)c1OC` was tested, and the Inhibition (Plasmodium falciparum [1]) was 94%, the Inhibition (Plasmodium falciparum [2]) was 49% and the Inhibition (HepG2) was 2%.

In the case of `Nc1nc(N)c2c(ccc3c2ccn3CC2CC2)n1`, the Inhibition (Plasmodium falciparum [1]) is reported as 96%, the Inhibition (Plasmodium falciparum [2]) is reported as 3% and the Inhibition (HepG2) is reported as 46%.

`CCN(CC)c1ccc(-c2nc3cc(Cl)cnc3[nH]2)cc1` showed an Inhibition (Plasmodium falciparum [1]) of 85%, an Inhibition (Plasmodium falciparum [2]) of 85% and an Inhibition (HepG2) of 16%.

In the case of `CCCCCCN1CCC(NCc2ccc(OCCN3CCCC3)cc2)CC1.O=C(O)C(F)(F)F`, the Inhibition (Plasmodium falciparum [1]) is reported as 100%, the Inhibition (Plasmodium falciparum [2]) is reported as 93% and the Inhibition (HepG2) is reported as 23%.

Molecule `Oc1nc(Cc2ccccc2)nc2ccc(Cl)cc12` has an Inhibition (Plasmodium falciparum [1]) of 92%, an Inhibition (Plasmodium falciparum [2]) of 76% and an Inhibition (HepG2) of 13%.

Work on `CCCCCCn1c(Sc2ccc(C#N)c([N+](=O)[O-])c2)nnc1-c1cccc(Cl)c1` yielded an Inhibition (Plasmodium falciparum [1]) of 96%, an Inhibition (Plasmodium falciparum [2]) of 90% and an Inhibition (HepG2) of 17%.

In the case of `Cl.Nc1nc(Nc2cccc(O)c2)nc2ccccc12`, the Inhibition (Plasmodium falciparum [1]) is reported as 96%, the Inhibition (Plasmodium falciparum [2]) is reported as 79% and the Inhibition (HepG2) is reported as 25%.

`CC(C)N1CCC(N(Cc2ccc(-c3ccc(C(F)(F)F)cc3)cc2)C(=O)Cn2c(CCc3cccc(F)c3F)cc(=O)c3cn(C)nc32)CC1.O=C(O)C(O)C(O)C(=O)O` gave an Inhibition (Plasmodium falciparum [1]) of 89%, an Inhibition (Plasmodium falciparum [2]) of 78% and an Inhibition (HepG2) of 100%.

Molecule `Cc1cc(N[C@@H](Cc2ccccc2)C(=O)NC2CCCC2)nc(NCCc2cccs2)n1.O=C(O)C(F)(F)F` has an Inhibition (Plasmodium falciparum [1]) of 99%, an Inhibition (Plasmodium falciparum [2]) of 14% and an Inhibition (HepG2) of 0%.

Molecule `CCCCCCN1CCN(Cc2cccc(NC(=O)c3cc4ccccc4s3)c2)CC1.O=C(O)C(F)(F)F` has an Inhibition (Plasmodium falciparum [1]) of 93%, an Inhibition (Plasmodium falciparum [2]) of 68% and an Inhibition (HepG2) of 20%.

Molecule `O=C(Nc1ccc(C(F)(F)F)cc1)NC1CCN(c2ccnc3cc(Cl)ccc23)CC1.O=C(O)C(F)(F)F` has an Inhibition (Plasmodium falciparum [1]) of 100%, an Inhibition (Plasmodium falciparum [2]) of 74% and an Inhibition (HepG2) of 22%.

With `CN1CCC(C(=O)N(Cc2ccc(-c3ccc(CNCCc4ccc(S(C)(=O)=O)cc4)cn3)cc2)C2CCN(Cc3ccccc3)CC2)CC1.O=C(O)C(F)(F)F` the Inhibition (Plasmodium falciparum [1]) was 100%, the Inhibition (Plasmodium falciparum [2]) was 95% and the Inhibition (HepG2) was 11%.

`CCCN(Cc1nnc(-c2ccco2)o1)C(=O)C1CCN(c2ncc(C(F)(F)F)cc2Cl)CC1` showed an Inhibition (Plasmodium falciparum [1]) of 98%, an Inhibition (Plasmodium falciparum [2]) of 92% and an Inhibition (HepG2) of 19%.

`CCCCc1cc(NC2CCN(C)CC2)nc(Nc2ccccc2)n1` showed an Inhibition (Plasmodium falciparum [1]) of 100%, an Inhibition (Plasmodium falciparum [2]) of 29% and an Inhibition (HepG2) of 7%.
